Screens as filed in PubChem.
Sampled rows, rich in hits. Any-hit rate of the full collection: about 19%.
TDP1 block – inhibitors of human tyrosyl-DNA phosphodiesterase TDP1 | Q9NUW8 | recombinant TDP1, AlphaScreen DNA substrate cleavage | Potency, µM (doses to about 130 µM), for inactives: top-dose activity change, negative = inhibition, most hits filed as inhibitors | 350,000 tested, 0.28% active | AID 485290; note: nearly all actives have a fitted effect of over 40% in size
Target sequence (Q9NUW8 whole entry, looked up): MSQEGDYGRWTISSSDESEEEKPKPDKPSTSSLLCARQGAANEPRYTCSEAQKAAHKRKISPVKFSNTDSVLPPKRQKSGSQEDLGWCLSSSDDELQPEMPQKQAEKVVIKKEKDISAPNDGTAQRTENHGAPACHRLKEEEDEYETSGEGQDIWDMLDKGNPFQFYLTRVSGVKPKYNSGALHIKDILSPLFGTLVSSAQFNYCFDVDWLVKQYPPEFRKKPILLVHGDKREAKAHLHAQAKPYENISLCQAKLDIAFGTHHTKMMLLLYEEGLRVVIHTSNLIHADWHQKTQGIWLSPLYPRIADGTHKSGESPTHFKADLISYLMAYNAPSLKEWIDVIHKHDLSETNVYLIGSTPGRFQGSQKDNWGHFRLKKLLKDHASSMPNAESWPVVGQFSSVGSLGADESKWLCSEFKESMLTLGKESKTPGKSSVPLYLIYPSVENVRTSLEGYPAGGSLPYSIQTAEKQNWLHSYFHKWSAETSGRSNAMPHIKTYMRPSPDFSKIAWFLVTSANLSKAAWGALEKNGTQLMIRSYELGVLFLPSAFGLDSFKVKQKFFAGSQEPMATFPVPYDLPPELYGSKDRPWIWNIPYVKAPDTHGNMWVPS
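Steps: enzyme plus compound, 15 min RT; add biotin/phosphotyrosine-FITC oligonucleotide (15 nM final), react 5 min; add donor/acceptor beads (10 ug/ml final), 10 min; read AlphaScreen. Tdp1 at 1 nM final.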
TDP1 cell noCPT – qHTS for Inhibitors of human tyrosyl-DNA phosphodiesterase 1 (TDP1): qHTS in cells in absence of CPT; DT40 Tdp1-/- hTDP1 cells, no CPT, ATP luminescence, 48 h; Potency, µM (highest dose often 46.2 µM), inactives show at the highest dose activity change, negative = growth inhibition, most hits filed as inhibitors; 420,000 tested, 15% active; AID 686978, 2013; note: nearly all actives have a fitted effect of over 55% in size
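Cells were dispensed at 400 per well, compounds added by pin tool, plates incubated ≥48 hr at 37 °C, then CellTiter-Glo added for 30 min at room temperature before luminescence reading. Line: DT40 Tdp1-/- complemented with hTDP1; camptothecin omitted.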
VP16 counter – inhibits Gal4-VP16 luciferase reporter, ROR gamma counter-screen; Drosophila S2 Gal4-VP16 UAS-luciferase, luminescence, 20 h; Potency, µM (series often up to 53.6 µM), for the others: at the top dose activity, negative = inhibition, hits mostly inhibitors; 310,000 tested, 3.5% active; AID 2546;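 note: Gal4-VP16 expression switched on by copper sulfate through the metallothionein promoter; nearly all actives have a fitted effect of over 50% in size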
RORgamma inh – blocks mouse ROR gamma transcriptional activity; P51450; Drosophila S2 Gal4-RORgamma UAS-luciferase reporter, 20 h; Potency, µM (series often up to 53.6 µM), without a hit: at the highest dose activity change, negative = inhibition, hits mostly inhibitors; 310,000 tested, 5.4% active; AID 2551; note: nearly all actives have a fitted effect of over 60% in size
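Stable Schneider cell line, Gal4 DNA-binding domain fused to ROR gamma, UAS-luciferase. Cmpd 1 hr RT → CuSO4 700 uM final → 20 hr RT → luciferase reagent 10 min → luminescence.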
TDP1 cell CPT – growth inhibition of DT40 Tdp1-/-;hTDP1 cells with camptothecin (screen for TDP1 inhibitors); chicken DT40 Tdp1-/-;hTDP1 cells + 20 nM CPT, ATP luminescence, 48 h; Potency, µM (series often up to 46.2 µM), inactives show at the top dose activity change, negative = growth inhibition, hits mostly inhibitors; 420,000 tested, 12% active; note: nearly all actives have a fitted effect of over 55% in size
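Chicken DT40 Tdp1-/- cells stably complemented with human TDP1 were seeded at 400 cells/well in medium containing 20 nM camptothecin, exposed to pin-transferred compounds, and grown at 37 °C for at least 48 hr. Viability was read as ATP luminescence.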
* marks the source's active call; other numbers are inactive results; ? = inconclusive; nt = no result shown; [ ] = dose if it differs, or a comment. Calls come from the whole dose curve; as a rule, active = well fitted curve in the direction sought with a large enough effect; inconclusive = small, poorly fitted or top-dose-only effect, or another doubt; inactive = no such curve, though single readings can be large; an effect the other way counts as inactive or inconclusive. % is set by controls: 0 for no effect and ±100 for the full control effect; potency is the fitted concentration of half-maximal effect.

SMILES | TDP1 block | TDP1 cell noCPT | VP16 counter | RORgamma inh | TDP1 cell CPT
Cc1ccccc1CC1(CO)CCCN(Cc2nc(-c3cccs3)oc2C)C1 (stereo not given) | 8% | 21µM* | -1% | ? | ?
CCCCc1nnc(NC(=O)CCS(=O)(=O)c2ccc(Cl)cc2)s1 | 0% | 7.3µM* | nt | nt | 6.5µM*
Nc1c2c(nc3ccccc13)N(c1ccccc1)CC2 | 3% | ? | 8% | 0% | 15µM*
CN(C)c1ccc(C=c2c3ccccc3n3c2cc(-c2ccccc2)[n+]3C)cc1 | nt | 0.37µM* | nt | nt | 0.58µM*
CC(Sc1nncn1C)C(=O)Nc1nnc(-c2ccccc2)s1 (stereo not given) | 2% | 0% | -6% | ? | 0%
O=C(NCCc1ccccc1)c1ccc(Cn2c(SCc3ccccc3)nc3cccnc32)cc1 | 6% | ? | nt | nt | ?
CCc1noc(C)c1C(=O)NNC(=O)c1cc(OC)c(OC)c(OC)c1 | -5%[0.505 µM] | -18% | nt | nt | 12%
CC(C)c1ccc(C(=O)CN2C(=O)NC3(CCc4ccccc43)C2=O)cc1 (stereo not given) | 3% | 21µM* | nt | nt | ?
CC(C)(C)C(=O)NCCc1nc2ccccc2n1CCCCOc1ccccc1 | 4% | 16µM* | nt | nt | ?
COCCN1CN(S(=O)(=O)c2ccccc2)c2nc3ccccc3nc21 | -12% | -27% | -8% | 0% | -16%
CCN(Cc1ccccc1)C(=O)COC(=O)c1cc(S(=O)(=O)Nc2ccccc2OC)ccc1O | 1% | ? | nt | nt | -27%
CC/C(C)=N/NC(=S)NCc1ccco1 | 11% | -15% | ? | 10µM* | -1%
Cc1nc2ccccn2c(=O)c1NC(=O)c1ccco1 | nt | -16% | nt | nt | -5%
COc1ccc(-c2[nH]c(-c3ccccc3)nc2SCC(=O)NC2CCCC2)cc1 | -2%[12.3 µM] | 21µM* | 15% | 43% | 23µM*
COc1ccc(OCC(O)Cn2c(=N)n(CCN3CCCCC3)c3ccccc32)cc1 (stereo not given) | 9% | 18µM* | -2% | 3% | 13µM*
C/C(=N\NC(=O)CNc1cccc(C(F)(F)F)c1)c1cccs1 | -1% | ? | 8% | 40% | 10%
Nc1ccc(-c2nc3c(ccc4ccccc43)[nH]2)cc1 | 6% | ? | ? | 0.89µM* | ?
COc1cccc(NC(=O)CSc2c3c(nc4ccccc24)CCCC3)c1 | 7% | 21µM* | ? | ? | 23µM*
Cc1ccc(Cn2c(=O)n(CCCCC(=O)NCc3ccc4c(c3)OCO4)c(=O)c3ccccc32)cc1 | 5% | ? | nt | nt | 1%
COC(=O)c1cc(C#N)c(=O)[nH]c1C | 6% | -4% | -4% | -2% | 10%
O=C(c1ccc([N+](=O)[O-])cc1[N+](=O)[O-])N1CCN(C(=O)C2CCCO2)CC1 (stereo not given) | 1% | -21% | nt | nt | ?
Cc1cc(S(=O)(=O)N2CCCC2)ccc1OCC(=O)N1CCOCC1 | 8% | -5% | nt | -18%[0.365 µM] | -2%
O=C(Cn1cc[n+](Cc2ccccc2)c1)c1ccc([N+](=O)[O-])cc1 | -1% | 2.6µM* | 0% | -44% | 3.7µM*
COc1ccc(NC(=O)Nc2cccc([N+](=O)[O-])c2)cc1Cl | 2% | 9.2µM* | ? | 44% | 18µM*
CC1CCCCC1NC(=O)CN1C(=O)CSc2cc(S(=O)(=O)N3CCCCCC3)ccc21 (stereo not given) | 5% | 21µM* | -9% | 7% | ?
SMILES | TDP1 block | TDP1 cell noCPT | VP16 counter | RORgamma inh | TDP1 cell CPT
Cc1ccc(S(=O)(=O)NNC(=O)c2ccccc2-n2cccc2)cc1 | 3% | 4% | 6% | -4% | -14%
O=C(CCC1N=C2c3ccccc3N=C(SCc3cccc(Cl)c3)N2C1=O)NCCc1ccccc1 (stereo not given) | 9% | ? | nt | nt | ?
Cn1c(C(=O)N2CCCC(C(=O)NCCc3ccccc3)C2)cc2sccc21 (stereo not given) | 6% | 5.8µM* | ? | 17% | 5.8µM*
CCC[C@@H]1C[C@@]1(CCC)[C@@H](NP(=O)(c1ccccc1)c1ccccc1)c1ccc(C(=O)OC)cc1 | 3% | 16µM* | ? | ? | ?
Cc1nc2c3ccccc3nc(NNC(=O)CCC(=O)O)n2n1 | -3% | -16% | nt | nt | -8%
COC1C/C(=N\O)C2OC(c3ccccc3)OCC2O1 (stereo not given) | 0% | ? | 1% | -16% | 2%
O=C(CN1CCN(S(=O)(=O)c2ccc(F)cc2)CC1)Nc1ccnn1C1CCCC1 | 2% | ? | nt | nt | -17%
CCOc1cc(/C=N/NC(=O)C(OC)c2ccccc2)ccc1O (stereo not given) | 5% | 11% | -1% | 12% | 0%
O=C(c1cccs1)c1cn(CC(=O)N2CCc3ccccc3C2)c2ccccc12 | 5% | ? | -3% | 28% | 23µM*
N#Cc1c(N)nc(N)nc1Nc1ccc(Br)cc1 | 6% | 15µM* | 1% | -9% | ?
Cc1ccc(NC(=O)Nc2nc(-c3ccc(C)s3)cs2)cc1 | 1% | 12µM* | -9% | -17% | ?
CCOc1ccc(N(Cc2ccc(OC)cc2)C(=O)c2ccco2)cc1 | 3% | ? | -13% | -9% | ?
O=C(N/N=C/c1ccc(Cl)s1)c1ccccc1[N+](=O)[O-] | 1% | ? | 7.1µM* | 6.3µM* | -14%
O=C(COC(=O)c1ccc(O)cc1)Nc1ccccc1-c1ccccc1 | 6% | 21µM* | -9% | 14%[10 µM] | ?
Cc1oc2ccc(O)c(CN3CCOCC3)c2c1C(=O)Nc1ccccc1 | 4% | -4% | nt | nt | -15%
COc1ccccc1N1CCN(C(=O)c2sc3ncnc(N4CCN(c5ccccn5)CC4)c3c2C)CC1 | nt | 4.6µM* | -18% | 19% | 4.6µM*
Cc1ccc(Cl)cc1NC(=O)C1CC(=O)Nc2ncnn21 (stereo not given) | 2% | 15% | -1% | 2% | 7%
Cc1ccc2cc(CCNC(=O)c3cccc([N+](=O)[O-])c3)c(=O)[nH]c2c1C | 1% | 16µM* | -15% | 16% | 23µM*
CC(C)CCNC(=O)C1CCN(S(=O)(=O)c2ccc3nc4c(c(C(=O)O)c3c2)CCCCC4)CC1 | 4% | 5% | -5% | -2% | 2%
CCC(C)C(NC(=O)OC(C)(C)C)C(=O)NC(Cc1ccccc1)C(=O)OC (stereo not given) | 3% | 0% | 2% | 0% | 10%
CN(Cc1c(C(=O)N/N=C/c2cccc(F)c2)nnn1-c1nonc1N)c1ccccc1 | nt | ? | -5% | -15% | -16%
CC(=O)Nc1nonc1-c1nnc(SCC(=O)Nc2ccc(C)cc2C)n1C | 2% | ? | nt | nt | -26%
